Among all 360,000 compounds or so, about 5,000 (1.4%) were called active. This is one part of a sample in which actives are shown more often than they occur.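 The calls were made as follows: active = inhibition of 50% or more, scaled per plate between neutral and stimulator controls; inactive = the rest.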

A short description of the experiment: mitochondrial permeability transition pore inhibitors, primary screen, biochemical, isolated mouse mitochondria, absorbance (AID 602449).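 Also: 0% = DMSO wells given calcium and 100% = 1 mM EGTA wells.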 The settings on record: Ca2+ swelling absorbance, 30 min, at 10 µM, hits give high values.
Consider `O=C(COC(=O)c1ccc[nH]c1=O)Nc1ccc2c(c1)OC(F)(F)O2`, for which the inhibition was 3% (inactive).
As for `O=C(Cn1nnc2ccccc2c1=O)NCc1ccc(Cl)cc1`, the inhibition is -0.4% (inactive).
Consider `N#CCCN(C(=O)Nc1ccc(Cl)c(Cl)c1)C1CCCCC1`, for which the inhibition is 20.5% (inactive).
Then `O=C(Nc1nnc(SCc2ccc(Cl)cc2Cl)s1)C1COc2ccccc2O1` (stereo not given), with 70% (active); and `O=S(=O)(c1ccccc1)N1CCC(c2ccccc2)CC1`, with 1.4% (inactive); and `CCN1C(=O)[C@@H]2[C@@H](c3ccc(-c4cccc(Cl)c4)cc3)N3CCC[C@@]3(C(=O)OC)[C@@H]2C1=O`, with -1% (inactive).
The same measure for `O=C(c1cc(-c2ccc(O)cc2)on1)N1CCOCC1`: -1.3% (inactive); for `CSCCC(NC(=O)c1cc([N+](=O)[O-])cc([N+](=O)[O-])c1)c1nc2ccccc2[nH]1` (stereo not given): 50.8% (active).
The same measure for `COc1ccc(C(=O)COC(=O)CN2C(=O)C3CC=CCC3C2=O)c(OC)c1` (stereo not given): -2.3% (inactive); for `Cc1ccc(OC(=O)c2c(C)nn(-c3ccccc3)c2C)cc1`: -0.9% (inactive); for `Cc1cc(N2CCCC2)ccc1NC(=O)COc1ccc(Cl)cc1`: -0.2% (inactive).
In the case of `Cc1nc(NCCN)c(C#N)c2c1COC(C)(C)C2`, the inhibition was -1% (inactive).
The same measure for `COc1ccc2oc(-c3cccc(NC(=O)CSc4ccc(Cl)cc4)c3)nc2c1`: 86.6% (active).
Consider `O=C(NC1CCN(Cc2ccccc2)CC1)c1cc(Br)c(Br)[nH]1`, for which the inhibition is 66.2% (active).
In the case of `COc1ncnc2c1N=C1CC(C)(C)CC(N)=C1S2`, the inhibition is 0.5% (inactive).
The same measure for `CC(C)(C)c1cc[n+](-c2[nH]c(=O)sc2/C=N/N=C(\[O-])c2ccccc2)cc1`: -1.9% (inactive); for `Cc1ccc(C(=O)Nc2ccn(C)n2)cc1`: 1.3% (inactive).
Take `CCCCn1c(N)c(N(CCC(C)C)C(=O)COC(=O)c2cccnc2OCC)c(=O)[nH]c1=O`: the inhibition is 0.7% (inactive).
The same measure for `CC(Oc1ccc(F)cc1)C(=O)Nc1ccccc1C(=O)NC1CC1` (stereo not given): -1.6% (inactive); for `CN1CCN(CCNC(=O)Nc2ccc([N+](=O)[O-])cc2)CC1`: 93.8% (active); for `Cc1cccc(NC(=O)Nc2cccc(Oc3c(F)c(F)c(F)c(F)c3F)c2)c1`: 93.2% (active).
The same measure for `CN(NS(=O)(=O)c1cccs1)c1ncc(C(F)(F)F)cc1Cl`: 2.5% (inactive); for `O=C(NNC(=O)c1cccc(S(=O)(=O)Nc2ccc(Cl)cc2)c1)c1ccc(=O)[nH]c1`: -1.3% (inactive); for `CN(C)C(CNC(=O)c1cccc(S(=O)(=O)Nc2ccc(Br)cc2)c1)c1ccco1` (stereo not given): -0.5% (inactive).
Take `O=C(OC1CCOC1=O)c1cccc(S(=O)(=O)Nc2ccc(F)cc2)c1` (stereo not given): the inhibition was 2.8% (inactive).
Then `Cc1cccc(-c2nc3ccc(C(=O)NCCN4CCN(C)CC4)cc3nc2-c2cccc(C)c2)c1`, with 55.9% (active); and `Cc1cc(C)c2c(=O)[nH]c(SCC(=O)Nc3ccc(Br)cc3)nc2n1`, with 4.4% (inactive).
The same measure for `CC(=O)OC1CCC2C3CCC4=C(CC(F)C(=O)C4)C3CCC12C` (stereo not given): 1.6% (inactive); for `Cc1nc(N2CCN(c3ccccn3)CC2)c2c(C)c(C(=O)Nc3ccc(F)c(Cl)c3)sc2n1`: 16.7% (inactive); for `O=C(NC(Nc1nc2ccc([N+](=O)[O-])cc2s1)(C(F)(F)F)C(F)(F)F)c1ccccc1`: 93.7% (active).
Regarding `CCCCn1c(N)c(N(CC(C)C)C(=O)c2cccc(S(=O)(=O)N3CC(C)OC(C)C3)c2)c(=O)[nH]c1=O` (stereo not given), the inhibition is 6.1% (inactive).
For the compound `Cc1ccc(-c2nc(-c3cccnc3)sc2CC(=O)Nc2ccc(C)c(Cl)c2)cc1`, the inhibition was 93.3% (active).
For `COc1cc(NC(=S)NCc2ccco2)c(OC)cc1Cl`, the inhibition was 1.7% (inactive).
The same measure for `Cc1ccc(C(=O)N/C(=C/c2cccnc2)C(=O)O)cc1`: 0.9% (inactive); for `CCc1ccc(NC(=O)Nc2ccncc2)cc1`: 63.6% (active); for `Cc1cccc(COc2ccccc2/C=N/Nc2ccc([N+](=O)[O-])cc2)c1`: 69.1% (active).
Take `CCc1nc2c(OCCOc3ccc(F)cc3)cccn2c1N(C)C(=O)c1ccccc1F`: the inhibition was 0.6% (inactive).
The same measure for `COc1cc(CNCc2cccs2)cc(Br)c1OC`: -0.5% (inactive).
Then `CC(C)=C1SC(N2CCN(c3ccc(C)c(Cl)c3)CC2)=NC1=O`, with 2.6% (inactive).
The same measure for `CCCC[C@@H]1CN=C(N)N1CCCC`: 1.3% (inactive); for `NNc1nc2c(Cl)cccc2s1`: -0.9% (inactive); for `COC(=O)C1C(=O)NCC1c1ccc(OC)cc1` (stereo not given): 1.1% (inactive).
Regarding `CCC(=O)OCc1c(C(F)(F)F)nn(C)c1Oc1cccc(C(F)(F)F)c1`, the inhibition is 1.5% (inactive).
Consider `COc1cc2c3c(c1)/C(=C1/SC(=S)NC1=O)C(=O)N3C(C)(C)C=C2C`, for which the inhibition is 91.4% (active).
Turning to `O=C(OC(C(=O)NC1CCCC1)c1ccc(F)cc1)c1ccno1` (stereo not given), the inhibition is -3.3% (inactive).
The same measure for `CC(=O)C1C(c2ccc(Cl)cc2)c2c(n[nH]c2C)CC1(C)O` (stereo not given): 1.5% (inactive); for `Cc1nnc(NC(=O)Nc2ccc(Cl)c(Cl)c2)s1`: 88.5% (active).
Then `COc1cc(CCC(=O)Nc2ccncc2Cl)cc(OC)c1OC`, with 0.5% (inactive); and `COc1ccc(-c2noc(CCC(=O)N3CCN(c4cccc(C)c4)CC3)n2)cc1`, with 0.4% (inactive).
Take `O=C(Nc1cccc(F)c1)NC1CCCCCCC1`: the inhibition was 46.7% (inactive).
Then `COC(C[C@H](O)CC(=O)COCc1ccccc1)OC`, with -0.4% (inactive); and `O=C(CSc1ncn[nH]1)Nc1nc(-c2cccc([N+](=O)[O-])c2)cs1`, with 8.3% (inactive).
Then `Cc1cc(C(=O)NCCc2ccc(Cl)cc2)n(-c2ccccc2)n1`, with 1% (inactive); and `OC[C@@H]1CN(Cc2ccc(-c3ccccc3)cc2)C[C@H](n2cnc3c(NC4CCCC4)ncnc32)O1`, with 17.2% (inactive).
On to `CCCCOC(=O)c1[nH]c(C)c(C(=O)OC)c1C`, for which the inhibition was 1.6% (inactive).
Then `O=C(NNC(=S)NCc1ccccc1)c1ccc(OC(F)F)cc1`, with -1.2% (inactive); and `Cc1ccc(C(=O)NC2CCN(C(=O)Nc3ccc(F)cc3)CC2)cc1`, with -0.9% (inactive).
Then `CC[C@H]1OC(=O)[C@H](C)[C@@H](O[C@H]2C[C@@](C)(OC)[C@@H](O)[C@H](C)O2)[C@H](C)[C@@H](O[C@@H]2O[C@H](C)C[C@H](N(C)C)[C@H]2O)[C@](C)(O)C[C@@H](C)[C@@H]2N[C@@H](COCCOC)O[C@H]([C@H]2C)[C@]1(C)O`, with -2.3% (inactive); and `O=C(Nc1cccc(C(F)(F)F)c1)c1ccc(N2CCNCC2)c([N+](=O)[O-])c1`, with 69.8% (active); and `CCOC(=O)Nc1ccc2c(c1)N(C(=O)CCCl)c1ccccc1[S@]2=O`, with -1.2% (inactive).
Then `O=C(Nc1ccccc1)c1ccc2nsnc2c1`, with -1.8% (inactive); and `CNC(=O)c1ccsc1NC(=O)c1ccc(S(=O)(=O)N2CCc3ccccc32)cc1`, with 0.6% (inactive); and `Cc1nc(-c2ccc(F)cc2)c(CC(=O)Nc2cc(S(=O)(=O)N3CCCCC3)ccc2C)s1`, with -0.4% (inactive).
With `CN(c1ccccc1)S(=O)(=O)c1ccc(Cl)c(C(=O)OCC(N)=O)c1`, the inhibition was 1.9% (inactive).
For the compound `COc1ccc(S(=O)(=O)NCC2CCCN(C(=O)c3occc3C)C2)cc1` (stereo not given), the inhibition was -0.5% (inactive).
The same measure for `O=C(/C=C/c1ccc(F)cc1)Nc1cccc(S(=O)(=O)Nc2cccc(C(F)(F)F)c2)c1`: 92.8% (active); for `CC(=O)c1c(C)oc2ccc(NS(=O)(=O)c3ccccc3)cc12`: -0.4% (inactive).
The same measure for `O=[N+]([O-])c1ccc(N=NNc2ccc([N+](=O)[O-])cc2)cc1`: 21.4% (inactive).
Take `CCN(CC(=O)Nc1ccccc1OC)C(=O)CC1CC2CCC1C2` (stereo not given): the inhibition was 0.6% (inactive).
The same measure for `COC(=O)[C@@]1(Cc2ccc(F)cc2)[C@H]2c3cc(C(=O)N(C)C)n(CCc4c[nH]c5ccc(OC)cc45)c3C[C@H]2CN1C(=O)c1ccccc1`: -3.6% (inactive); for `O=C(COc1ccccc1Cl)N1N=C(c2cccs2)CC1c1ccco1` (stereo not given): -0.8% (inactive); for `CCNS(=O)(=O)c1ccc(NC(=O)c2cncc(Br)c2)cc1`: -1.5% (inactive).
In the case of `C[C@@H](CN1CCC[C@H]1CN1C(N)=NC[C@@H]1Cc1ccccc1)N1C[C@@H](Cc2ccccc2)N(CCCC2CCCC2)C1=N`, the inhibition is 73.7% (active).
Then `Cc1nc(CNS(=O)(=O)c2cc([N+](=O)[O-])ccc2C)cs1`, with 0.4% (inactive); and `O=C(NCc1ccncc1)C1CCCN(S(=O)(=O)c2ccc(Br)cc2)C1` (stereo not given), with -0.9% (inactive).
The same measure for `CC(C)(c1ccccc1)c1ccc(OCCN2CCCC2)cc1`: 2% (inactive); for `Cc1ccc(-c2csc(NC(=O)C3=COCCO3)n2)cc1C`: 4.6% (inactive).
The same measure for `O=C(CN1CCN(c2ccccc2O)CC1)NC(=O)NCc1ccccc1`: 1.2% (inactive); for `Cc1cc(C)c(SCCc2ccncc2)c(C)c1`: 90.9% (active).
For `CCc1nc2c(OCc3ccc(Cl)cc3Cl)cccn2c1N(C)C(=O)C(C)C`, the inhibition is -3.5% (inactive).
The same measure for `CC(=O)c1c(C)[nH]c(C(=O)OCC(=O)Nc2sc3c(c2C#N)CCCC3)c1C`: 98.8% (active).
The same measure for `CC1C/C(=N/NC(=O)c2cccs2)CC(C)(C)C1` (stereo not given): -1% (inactive).
Take `COc1ccc(/C=C2/S/C(=N/N=C3\CC4CCC3(C)C4(C)C)NC2=O)cc1` (stereo not given): the inhibition was -1.3% (inactive).
With `COc1cccc(CNc2nc(NCc3ccccc3OC)nc3ccsc23)c1`, the inhibition is 94.6% (active).
Regarding `CCC1CCCCN1C(=S)Nc1ccc(SC(F)F)cc1` (stereo not given), the inhibition was 34% (inactive).
The same measure for `Cc1cccc(NC(=S)N2CCC(c3nc4ccccc4s3)CC2)c1`: 3% (inactive).
The same measure for `C[C@H](CO)N1C[C@H](C)[C@@H](CN(C)S(=O)(=O)c2ccc(F)cc2)Oc2ccc(NC(=O)CCC(F)(F)F)cc2C1=O`: 0.8% (inactive).
The same measure for `CCN(Cc1ccncc1)C(=O)CCc1ccccc1`: 4% (inactive); for `CS(=O)(=O)N(CC(=O)N1CCOCC1)c1cccc(Cl)c1Cl`: -0.3% (inactive); for `CC(=O)c1cccc(OCc2cc(C(=O)NC(C)Cc3cccnc3)no2)c1` (stereo not given): 0% (inactive).
With `Cc1ccc(-n2ncc3c(Nc4cccc(C(=O)O)c4)ncnc32)cc1`, the inhibition is 3.4% (inactive).
Then `O=C(O)CC/C(=C\c1cc2c(cc1Br)OCO2)c1nc2ccccc2s1`, with 0.4% (inactive).
Then `COc1ccc(NC(=O)C(=O)NCC(c2ccco2)N2CCc3ccccc3C2)cc1` (stereo not given), with 0.5% (inactive); and `C/C(=N\Nc1ccc([N+](=O)[O-])cc1)c1ccc(-n2nncc2C(C)(C)C)cc1`, with 20.4% (inactive); and `c1ccc2c(c1)CSc1sccc1C2=C1CCNCC1`, with 94.3% (active).

In general, inhibition refers to the change of the read-out against control, counted positive when it falls.
